# Assay outcomes from PubChem.
# Rows were chosen to be rich in hits. Some 7.4% of all compounds tested hit in one or more screens of this group.
# ELG1 genotoxic = inducers of genotoxicity in HEK293T ELG1-luciferase cells; HEK293T ELG1-luciferase reporter, luminescence, 16 h; Potency, µM (doses to about 46 µM), for the others: top-dose activity change, positive = activation, hits mostly activators; hit rate 1.3% among 330,000; note: % of control where 0% means no effect; nearly all actives have a fitted effect of over 60% in size
#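 Step 1: seed 2,000 HEK293T ELG1-luciferase cells per well. Step 2: add compound or DMSO, incubate 16 hr at 37 °C. Step 3: ONE-Glo, 30 min at room temperature, read luminescence.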
# NPC1 prom act = activates the NPC1 promoter; hit rate 2.4% among 320,000; Huh7 NPC1 promoter luciferase reporter, 24 h; Potency, µM (titrated, usually from 9.22 µM), inactives show at the highest dose activation, usual class: activators; AID 485313; note: % of control where 0% means no effect; nearly all actives have a fitted effect of over 60% in size
#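 Luminescence read-out of NPC1 promoter-driven luciferase in stably transfected Huh7 cells; compounds delivered in DMSO and left 24 h at 37C, 5% CO2, qHTS titration format.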
# FLuc modulator = inhibits or activates purified firefly luciferase, miR-21 counter-screen. purified FLuc, Km substrates, luminescence inhibition. Potency, µM (titrated, usually from 57.5 µM), without a hit: at the highest dose activity change, negative = inhibition, actives largely listed as inhibitors. hit rate 6.9% among 360,000;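 note: plate controls were vehicle for no effect and reference inhibitor for full effect; nearly all actives have a fitted effect of over 55% in size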
# Target sequence (P08659 whole entry, looked up): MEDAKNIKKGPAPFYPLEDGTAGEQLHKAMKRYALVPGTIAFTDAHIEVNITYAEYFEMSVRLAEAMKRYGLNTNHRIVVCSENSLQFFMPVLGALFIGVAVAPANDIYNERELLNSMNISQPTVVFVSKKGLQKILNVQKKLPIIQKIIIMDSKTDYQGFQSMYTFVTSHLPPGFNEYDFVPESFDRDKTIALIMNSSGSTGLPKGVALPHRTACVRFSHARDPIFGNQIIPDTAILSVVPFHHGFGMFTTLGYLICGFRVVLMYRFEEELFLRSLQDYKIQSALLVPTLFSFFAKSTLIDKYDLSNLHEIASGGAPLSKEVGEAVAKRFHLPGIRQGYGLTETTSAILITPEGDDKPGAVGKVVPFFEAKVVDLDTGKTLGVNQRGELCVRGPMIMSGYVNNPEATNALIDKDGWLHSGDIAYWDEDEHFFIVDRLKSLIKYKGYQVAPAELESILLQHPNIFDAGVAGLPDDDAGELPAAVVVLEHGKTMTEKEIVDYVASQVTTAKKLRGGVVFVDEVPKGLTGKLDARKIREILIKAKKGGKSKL
#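 Purified P. pyralis luciferase, 10 nM final, with Km-level 10 uM D-luciferin and 10 uM ATP in 50 mM Tris acetate pH 7.5, 10 mM Mg acetate, 0.01% Tween-20, 0.05% BSA; 6-point qHTS titration about 60 µM downward; luminescence read.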
# Rab9 promoter act = activates the Rab9 promoter; AID 485297; Huh7 Rab9 promoter-luciferase reporter, luminescence, 24 h; Potency, µM (top dose mostly 9.22 µM), without a hit: at the highest dose activation, negative = inhibition, usual class: activators; hit rate 2.8% among 320,000; note: % of control where 0% means no effect; nearly all actives have a fitted effect of over 60% in size
#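 Huh7 cells stably carrying a Rab9 promoter-luciferase reporter, 1500 cells per well in OP-MEM I with 10% FBS, treated with compound 24 hours at 37C. Luciferase activity read by luminescence after 10 minutes with Amplite reagent.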
# SMN2 splice up = increases expression of the SMN2 splice variant; HEK293 SMN2-luciferase splicing reporter, luminescence, 30-36 h; Potency, µM (titrated, usually from 46.1 µM), without a hit: at the top dose activity change, positive = activation, actives largely listed as activators; hit rate 2.8% among 210,000; note: % of control where 0% means no effect; nearly all actives have a fitted effect of over 55% in size
#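 qHTS luciferase splicing reporter: luminescence rises when SMN2 exon 7 is included in transfected HEK293 cells. Compound exposure lasted 30-36 h at 37C, with 4.5 mM final sodium butyrate as control, followed by a ONE-Glo read.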
# An asterisk follows results filed as active; u = inconclusive; x = not tested or not shown; ! = not active in a repeat; [ ] = another dose, or the depositor's remark. Calls come from the whole dose curve; as a rule, active = well fitted curve in the direction sought with a large enough effect; inconclusive = small, poorly fitted or top-dose-only effect, or another doubt; inactive = no such curve, though single readings can be large; an effect the other way counts as inactive or inconclusive. Potency is the fitted concentration of half-maximal effect.
SMILES,ELG1 genotoxic,NPC1 prom act,FLuc modulator,Rab9 promoter act,SMN2 splice up
CC(C)Sc1ncc(Cl)c(C(=O)Nc2nc3ccc(S(C)(=O)=O)cc3s2)n1,x,x,u,x,34%
C/C(=N\NC(=O)c1ccc(F)cc1)c1ccccn1,5.2µM*,u,8.5µM*,-32%,x
COc1ccccc1C(=O)CC(=O)c1ccccc1,u,u,13µM*,20%,x
O=C(O)c1ccccc1NC(=O)C1CCCO1 (stereo unspecified),x,x,-2%,x,-1%
COc1cccc(N=Nc2c(=O)[nH]n3c(C)cc(C)nc23)c1,0%,-2%,-17%,1%,24%
N#C/C(=C\c1ccc(-c2ccccc2[N+](=O)[O-])o1)C(N)=O,0%,-2%,3%,-1%,x
COc1cc(/C=C2/C(=O)NN(c3ccc(Cl)cc3)C2=O)ccc1OC(=O)c1ccco1,9%,-4%,24µM*,-6%,8%
Cc1ccc(C(=O)Nc2ccc(-c3csc(C)n3)cc2)cc1,u,2.2µM*,u,u,140%
Cc1ccc(-n2c(C)cc(/C=c3/sc4nc5ccccc5n4c3=O)c2C)cc1,-1%,-22%,1.2µM*,-28%,-79%
Cc1cccc(CSc2nc3c(cc2C#N)CCC3)c1,13%,0%,-2%,2%,25%
COc1ccc(C2=NS(=O)(=O)N(C)C(C(=O)Nc3ccc(OC(F)(F)F)cc3)=C2)cc1,x,x,-1%,x,x
COC(=O)c1sc2nc3c(cc2c1N)CCCC3,u,1.4µM*,3µM*,0.5µM*,10µM*
CNC(=S)N(Cc1cc2cc(C)ccc2n2nnnc12)CC(C)(C)CN(C)C,-2%,-6%,3%,-3%,x
Cc1c(NC(=O)c2cc(S(=O)(=O)N3CCCCC3)ccc2Cl)c(=O)n(-c2ccccc2)n1C,3%,x,x,x,x
COc1cccc(-c2nnc(NC(=O)c3ccccc3Br)o2)c1,-9%,0%,-13%,0%,x
O=C(c1ccoc1)N1CCC(CO)(CCc2ccccc2)CC1,3%,-4%,0%,0%,x
COc1cc2[nH]c(=O)n(CCCC(=O)NCc3ccccc3Cl)c(=O)c2cc1OC,x,x,-6%,x,-2%
O=C(COC(=O)Cc1ccccc1F)Nc1ccc(SC(F)F)cc1,0%,-2%,13µM*,-3%,u
O=C(c1cc2c(=O)n3ccccc3nc2s1)N1CCN(c2cccc(Cl)c2)CC1,u,-2%,2%,-1%,x
O=C(O)c1ccnc(SCC(=O)c2ccccc2)c1,-1%,-1%,u,-1%,9%
CCc1ccc2nc(NC(=O)CSCc3c(C)noc3C)sc2c1,8%,5%,21µM*,20%,u
CCOc1ccc(NC(=O)c2nn(C)cc2Br)cc1,u,u,7.6µM*,3.2µM*,x
COc1ccccc1N(/N=C1\Sc2ccccc2C1=O)C(C)=O,0.92µM*,25%,12µM*,4.5µM*,x
CSC1=NSC2=NC(=O)/C(=C\c3ccc(OC(=O)c4ccco4)cc3)C(=N)N12,u,3.5µM*,19µM*,1.6µM*,x
Cc1nc2c3cnn(-c4ccc(C)c(C)c4)c3ncn2n1,u,2µM*,6.7µM*,2µM*,11µM*
SMILES,ELG1 genotoxic,NPC1 prom act,FLuc modulator,Rab9 promoter act,SMN2 splice up
O=C(Nc1nc2c(s1)CCCC2)c1cc(-c2ccccc2)nc2ccccc12,0%,-10%,u,-11%,-7%
O=C(Nc1nc2c(s1)CCCC2)c1ccc(Br)o1,12µM*,2.2µM*,1.5µM*,1.3µM*,11µM*
COCc1nc2ccccc2n1CCc1ccccc1,-3%,0%,4%,0%,x
Cc1ccccc1OC(C)C(=O)N1CCN(c2ccccn2)CC1 (stereo unspecified),-7%,2%,3%,-13%,x
Cc1ccc(NCc2nc3ccccc3n2CCOc2ccccc2)cc1,u,4.5µM*,8.5µM*,2.5µM*,12%[1.84 µM]
COc1ccc(/C=C2\Oc3cc(OCC(=O)N4CCC(C(=O)O)CC4)ccc3C2=O)c(OC)c1,1%,0%,6.7µM*,-7%,x
CC(=O)c1cccc(NC(=O)C2CCN(c3nnc(-n4cccc4)s3)CC2)c1,x,x,-14%,x,x
O=C(CSc1nnc(-c2ccccn2)o1)Nc1ccccc1F,u,0.45µM*,2%,0.79µM*,x
C[C@@H](C(=O)Nc1nc2ccc(F)cc2s1)N1C(=O)C2CC=CCC2C1=O (stereo partly specified),3%,13%,-18%,2%,31%
CS(=O)(=O)c1cccc(-c2csc(N3CCC(C(N)=O)CC3)n2)c1,10%,2.5µM*!,0%,u,x
COc1ccc(Cn2c(NCC(C)C)nc3c2c(=O)n(C)c(=O)n3C)cc1,x,x,-9%,x,8%
Cc1cccc(CSc2cccc3cccnc23)c1,u,21%,19µM*,24%,4%
COc1ncccc1-c1nnn(-c2ccc(F)cc2)n1,9.2µM*,2.8µM*,5.4µM*,4µM*,x
O=C(COc1ccc2c3c(c(=O)oc2c1)CCCC3)NCCCn1ccnc1,10%,-2%,6%,0%,x
CCc1cc2c(=O)c(-c3ccc4c(c3)OCCO4)coc2c(CN2CCCCC2C)c1O (stereo unspecified),12%,7%,6.7µM*,21%,x
CCCCCc1ccc(-c2cn(CCCOCc3ccccc3)nn2)cc1,-1%,3%,-1%,-2%,x
O=C(COc1ccc2c(c1)OCO2)Nc1ccccc1F,u,u,6µM*,u,6%
COC(=O)Cc1[nH]n(-c2nc3ccccc3s2)c(=O)c1C(C)=O,u,11%,9.5µM*,15%,-19%
CCSc1nnc(NC(=O)/C=C/c2ccco2)s1,u,u,-8%,4µM*,11µM*
COc1cc2c(=O)n(Cc3ccccc3)c(=O)n(CC(=O)Nc3cc(C(F)(F)F)ccc3Cl)c2cc1OC,x,x,5%,x,15%
COc1cc(NC(=O)c2cnc3c(-c4ccc(F)cc4)c(C)nn3c2C)cc(OC)c1,x,x,-13%,x,x
CC(=O)Nc1ccc(S(=O)(=O)NCCC(=O)NCCCc2ccccc2)cc1,0%,-1%,x,-4%,x
COc1cccc(NC(=O)c2ccccc2)c1,u,2.8µM*,11µM*,1.8µM*,x
CC(C)(C)c1ccc(-c2nnc(SCCN3C(=O)c4ccccc4C3=O)o2)cc1,-3%,0%,15µM*,-2%,9%
COCCCn1c(=S)[nH]c2sc3c(c2c1=O)CCCC3,-8%,-3%,19µM*,-4%,x
Cc1ccc(C)c(-c2csc(-c3c(N)c(C(=O)c4ccc5c(c4)OCO5)n4ccccc34)n2)c1,x,x,3%,x,-7%
COc1ccc2nc(NC(=O)CSC3=NCCS3)sc2c1,-1%,u,17µM*,u,-7%
c1coc(-c2nc3ccccc3nc2-c2ccco2)c1,2%,18%,u,10%,-13%
COC(=O)c1cc(C)nc2c1c(=O)nc(SCc1ccccc1C)n2C1CC1,x,x,-12%,x,x
